Results published in the supplement of paper PMC12067093, “Discovery and optimisation of a covalent ligand for TRIM25 and its application to targeted protein ubiquitination” (Chemical Science, 2025).
Targets with the largest changes are over-represented here; the source holds about 21,000 in all.

Compound: CC1Cc2ccccc2N1C(=O)C1CCCN(C1)C(=O)CCl (mixture of isomers) [TRIM25 ligand 11 (diastereomer mixture)]
Test: probe-labelled cysteine peptide fold change vs DMSO (competition) (log2 fold change); higher = less target engagement (more negative = stronger competition)
Conditions: THP-1, incubation time: 4 h
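Note: competitive chemoproteomic profiling in live THP-1 cells with an iodoacetamide desthiobiotin (IA-DTB) probe, comparing probe-labelled peptide intensities in compound-treated cells against DMSO-treated controls.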

Sequence of UniProt Q9NZJ4 (Q9NZJ4 whole entry, looked up): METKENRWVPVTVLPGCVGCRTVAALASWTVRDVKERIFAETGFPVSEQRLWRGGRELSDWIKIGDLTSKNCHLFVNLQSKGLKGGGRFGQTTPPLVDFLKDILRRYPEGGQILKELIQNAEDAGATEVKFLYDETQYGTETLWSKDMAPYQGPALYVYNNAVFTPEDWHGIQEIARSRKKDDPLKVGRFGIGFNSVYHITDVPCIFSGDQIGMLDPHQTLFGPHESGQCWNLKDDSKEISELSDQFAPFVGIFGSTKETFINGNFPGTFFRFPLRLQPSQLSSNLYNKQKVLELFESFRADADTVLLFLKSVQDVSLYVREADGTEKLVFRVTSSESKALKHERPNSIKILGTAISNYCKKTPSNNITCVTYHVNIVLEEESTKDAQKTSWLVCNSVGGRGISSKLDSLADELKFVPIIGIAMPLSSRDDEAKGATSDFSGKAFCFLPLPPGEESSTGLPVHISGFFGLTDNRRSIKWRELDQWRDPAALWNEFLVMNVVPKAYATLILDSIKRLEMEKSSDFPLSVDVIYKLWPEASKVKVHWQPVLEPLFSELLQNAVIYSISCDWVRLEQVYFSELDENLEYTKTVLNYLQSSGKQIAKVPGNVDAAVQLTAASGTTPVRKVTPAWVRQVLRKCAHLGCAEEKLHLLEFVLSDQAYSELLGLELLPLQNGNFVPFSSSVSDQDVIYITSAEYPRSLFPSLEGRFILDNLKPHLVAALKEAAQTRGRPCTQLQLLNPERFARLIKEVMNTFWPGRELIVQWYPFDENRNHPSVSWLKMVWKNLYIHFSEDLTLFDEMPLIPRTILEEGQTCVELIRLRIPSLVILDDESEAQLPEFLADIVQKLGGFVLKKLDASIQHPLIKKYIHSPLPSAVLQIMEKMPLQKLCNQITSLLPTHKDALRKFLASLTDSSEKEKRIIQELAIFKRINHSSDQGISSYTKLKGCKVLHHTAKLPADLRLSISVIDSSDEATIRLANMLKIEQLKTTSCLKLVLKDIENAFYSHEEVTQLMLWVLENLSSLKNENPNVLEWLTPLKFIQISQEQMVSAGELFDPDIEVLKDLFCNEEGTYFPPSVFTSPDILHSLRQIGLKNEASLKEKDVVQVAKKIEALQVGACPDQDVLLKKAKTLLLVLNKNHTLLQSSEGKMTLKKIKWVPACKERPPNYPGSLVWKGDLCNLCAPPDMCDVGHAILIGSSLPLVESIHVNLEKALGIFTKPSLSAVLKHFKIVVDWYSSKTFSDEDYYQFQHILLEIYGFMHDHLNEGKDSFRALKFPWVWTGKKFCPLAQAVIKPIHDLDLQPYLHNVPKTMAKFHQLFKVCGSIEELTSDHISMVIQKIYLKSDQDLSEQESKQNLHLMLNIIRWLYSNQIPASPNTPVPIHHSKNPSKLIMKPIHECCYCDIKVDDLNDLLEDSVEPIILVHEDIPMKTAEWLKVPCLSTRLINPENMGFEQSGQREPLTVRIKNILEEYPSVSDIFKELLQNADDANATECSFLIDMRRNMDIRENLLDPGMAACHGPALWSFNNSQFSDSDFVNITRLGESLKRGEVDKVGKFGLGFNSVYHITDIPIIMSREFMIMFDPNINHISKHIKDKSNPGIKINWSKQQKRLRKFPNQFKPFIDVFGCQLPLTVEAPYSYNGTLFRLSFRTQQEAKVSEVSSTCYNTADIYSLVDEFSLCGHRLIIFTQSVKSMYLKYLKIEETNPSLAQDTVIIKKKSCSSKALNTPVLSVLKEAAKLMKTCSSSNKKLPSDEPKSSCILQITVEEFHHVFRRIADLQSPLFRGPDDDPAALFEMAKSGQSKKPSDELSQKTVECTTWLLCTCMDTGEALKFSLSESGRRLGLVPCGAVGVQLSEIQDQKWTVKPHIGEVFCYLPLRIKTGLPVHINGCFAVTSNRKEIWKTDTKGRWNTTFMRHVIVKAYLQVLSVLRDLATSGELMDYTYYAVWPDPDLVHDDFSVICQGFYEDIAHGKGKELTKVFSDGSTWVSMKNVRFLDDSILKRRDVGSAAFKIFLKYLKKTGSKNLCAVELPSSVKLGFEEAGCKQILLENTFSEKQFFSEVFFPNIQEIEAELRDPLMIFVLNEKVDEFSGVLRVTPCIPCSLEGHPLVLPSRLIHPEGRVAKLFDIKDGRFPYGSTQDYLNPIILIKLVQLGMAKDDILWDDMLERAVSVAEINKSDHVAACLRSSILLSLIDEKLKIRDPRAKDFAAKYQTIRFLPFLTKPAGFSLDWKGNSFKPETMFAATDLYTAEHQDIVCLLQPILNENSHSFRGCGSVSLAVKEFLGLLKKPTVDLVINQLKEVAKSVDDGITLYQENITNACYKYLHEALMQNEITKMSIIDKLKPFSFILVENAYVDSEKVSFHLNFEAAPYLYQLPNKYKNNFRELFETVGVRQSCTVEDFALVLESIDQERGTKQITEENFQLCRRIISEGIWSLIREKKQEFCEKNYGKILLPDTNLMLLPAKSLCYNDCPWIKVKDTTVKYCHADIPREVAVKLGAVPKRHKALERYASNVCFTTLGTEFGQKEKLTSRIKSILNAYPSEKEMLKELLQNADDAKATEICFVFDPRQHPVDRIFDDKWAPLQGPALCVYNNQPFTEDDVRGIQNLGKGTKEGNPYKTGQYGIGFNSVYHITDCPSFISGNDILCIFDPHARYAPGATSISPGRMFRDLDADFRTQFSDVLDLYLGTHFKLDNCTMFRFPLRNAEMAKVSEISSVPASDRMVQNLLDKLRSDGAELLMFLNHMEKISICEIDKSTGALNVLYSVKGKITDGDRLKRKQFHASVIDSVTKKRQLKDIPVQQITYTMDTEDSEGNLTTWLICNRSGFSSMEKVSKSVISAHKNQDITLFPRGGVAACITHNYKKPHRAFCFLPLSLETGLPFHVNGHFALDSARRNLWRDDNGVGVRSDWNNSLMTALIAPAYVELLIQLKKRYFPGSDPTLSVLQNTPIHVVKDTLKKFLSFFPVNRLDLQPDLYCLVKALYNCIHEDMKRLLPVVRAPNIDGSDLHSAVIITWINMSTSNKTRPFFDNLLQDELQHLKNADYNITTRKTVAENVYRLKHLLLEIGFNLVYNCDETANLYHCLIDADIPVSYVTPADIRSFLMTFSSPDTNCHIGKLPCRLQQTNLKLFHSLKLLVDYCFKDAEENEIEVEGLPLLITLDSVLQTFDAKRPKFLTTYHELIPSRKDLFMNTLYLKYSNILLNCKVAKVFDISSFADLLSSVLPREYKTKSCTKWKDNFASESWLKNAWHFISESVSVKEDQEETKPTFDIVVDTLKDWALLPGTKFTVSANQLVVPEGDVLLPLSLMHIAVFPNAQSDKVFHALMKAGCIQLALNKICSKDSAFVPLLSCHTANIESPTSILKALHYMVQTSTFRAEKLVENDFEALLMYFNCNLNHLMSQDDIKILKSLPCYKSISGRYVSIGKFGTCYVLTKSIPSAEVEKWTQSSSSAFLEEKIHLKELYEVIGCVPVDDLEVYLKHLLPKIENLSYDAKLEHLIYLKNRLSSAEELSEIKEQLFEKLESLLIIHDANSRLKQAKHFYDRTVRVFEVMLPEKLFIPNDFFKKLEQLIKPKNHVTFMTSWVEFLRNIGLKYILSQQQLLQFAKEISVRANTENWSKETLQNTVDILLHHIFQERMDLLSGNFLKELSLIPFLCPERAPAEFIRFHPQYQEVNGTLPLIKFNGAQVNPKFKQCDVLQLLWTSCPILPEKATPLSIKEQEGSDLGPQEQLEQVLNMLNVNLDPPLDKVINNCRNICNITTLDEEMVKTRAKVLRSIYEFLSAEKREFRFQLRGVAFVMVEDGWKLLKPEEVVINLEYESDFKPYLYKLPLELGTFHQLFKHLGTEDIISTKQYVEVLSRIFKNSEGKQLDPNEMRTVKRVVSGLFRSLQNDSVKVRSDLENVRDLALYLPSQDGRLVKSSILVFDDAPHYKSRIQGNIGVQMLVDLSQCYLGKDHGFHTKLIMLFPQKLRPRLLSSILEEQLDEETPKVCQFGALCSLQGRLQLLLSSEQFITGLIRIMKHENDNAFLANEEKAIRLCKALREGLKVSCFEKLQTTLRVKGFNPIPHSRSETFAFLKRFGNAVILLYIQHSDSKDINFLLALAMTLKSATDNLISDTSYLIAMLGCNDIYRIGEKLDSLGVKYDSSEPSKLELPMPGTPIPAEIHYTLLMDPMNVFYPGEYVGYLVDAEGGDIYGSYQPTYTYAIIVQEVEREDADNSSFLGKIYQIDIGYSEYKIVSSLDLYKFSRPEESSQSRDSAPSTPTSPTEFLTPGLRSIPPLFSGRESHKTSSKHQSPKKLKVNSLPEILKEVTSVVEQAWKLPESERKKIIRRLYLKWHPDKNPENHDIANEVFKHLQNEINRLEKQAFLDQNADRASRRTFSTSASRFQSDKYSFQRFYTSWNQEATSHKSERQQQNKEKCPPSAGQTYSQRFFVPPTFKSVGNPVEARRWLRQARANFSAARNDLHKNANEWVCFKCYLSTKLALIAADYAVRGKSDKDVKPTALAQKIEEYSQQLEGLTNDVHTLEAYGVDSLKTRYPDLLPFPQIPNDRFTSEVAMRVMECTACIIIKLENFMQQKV
Sequence of UniProt O75818 (O75818 whole entry, looked up): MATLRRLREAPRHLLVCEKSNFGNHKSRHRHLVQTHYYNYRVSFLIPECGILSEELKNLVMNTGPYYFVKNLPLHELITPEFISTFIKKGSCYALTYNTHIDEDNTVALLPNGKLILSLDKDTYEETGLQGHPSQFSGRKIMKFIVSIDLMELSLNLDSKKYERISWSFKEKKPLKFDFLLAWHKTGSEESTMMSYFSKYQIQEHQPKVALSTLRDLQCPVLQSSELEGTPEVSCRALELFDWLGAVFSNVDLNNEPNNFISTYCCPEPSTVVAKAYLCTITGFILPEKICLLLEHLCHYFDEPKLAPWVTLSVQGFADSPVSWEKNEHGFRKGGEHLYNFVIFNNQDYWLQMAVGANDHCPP
Sequence of UniProt P09234 (P09234 whole entry, looked up): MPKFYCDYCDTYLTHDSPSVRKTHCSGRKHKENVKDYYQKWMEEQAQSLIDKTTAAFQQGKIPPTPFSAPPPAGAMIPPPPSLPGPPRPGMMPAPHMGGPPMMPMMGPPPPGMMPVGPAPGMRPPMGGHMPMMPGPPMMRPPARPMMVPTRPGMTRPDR

Target	probe-labelled cysteine peptide fold change (10 µM)	probe-labelled cysteine peptide fold change (50 µM)
SHCBP1_Q8NEM2_591_VDLEELIECATGK (UniProt Q8NEM2)	0.088	-0.228
SPECC1_Q5M775_633_EICDHQAEQLSR (UniProt Q5M775)	-0.00943	-0.0553
SIRT5_Q9NXA8_293+303_FHFQGPCGTTLPEALACHENETVS (UniProt Q9NXA8)	0.203	-0.0498
SP110_Q9HB58_327_DDSTCNSTVETR (UniProt Q9HB58)	0.0292	-0.106
SMARCB1_Q12824_147_NSQWVPTLPNSSHHLDAVPCSTTINR (UniProt Q12824)	-0.0549	-0.612
S100A10_P60903_62_DLDQCR (UniProt P60903)	-0.0944	-0.0317
SERBP1_Q8NC51_11_PGHLQEGFGCVVTNRFDQLFDDESDPFEVLK (UniProt Q8NC51)	-0.323	-0.648
SON_P18583_2070_ANAAAMCAK (UniProt P18583)	0.0129	-0.103
SETX_Q7Z333_1416_CMPSEPETIK (UniProt Q7Z333)	-0.13	-0.585
SERPINF2_P08697_152_LCQDLGPGAFR (UniProt P08697)	0.591	0.7
SMARCB1_Q12824_167_TFPLCFDDHDPAVIHENASQPEVLVPIRLDMEIDGQKLR (UniProt Q12824)	-0.0714	0.0299
SDF2_Q99470_137_NLHSHHFTSPLSGNQEVSAFGEEGEGDYLDDWTVLCNGPYWVR (UniProt Q99470)	0.298	0.622
SCFD2_Q8WU76_507_ALAQVFCEESGLSPLLQK (UniProt Q8WU76)	0.0961	0.0426
SNRPC_P09234_6_FYCDYCDTYLTHDSPSVR (UniProt P09234)	-0.122	-0.874
SAMD9_Q5K651_975+979_TEVIECGNYCGVR (UniProt Q5K651)	0.388	0.22
SACS_Q9NZJ4_3694_QCDVLQLLWTSCPILPEK (UniProt Q9NZJ4)	-0.00918	-0.0315

Target	probe-labelled cysteine peptide fold change (10 µM)	probe-labelled cysteine peptide fold change (50 µM)
SHMT1_P34896_335_VYQHQVVANCR (UniProt P34896)	0.0178	0.112
SLC7A6OS_Q96CW6_62_AAENNVFHLVATVCSQEEPVQPLLR (UniProt Q96CW6)	-0.0977	-0.671
RSF1_Q96T23_1311_IETDEEESCDNAHGDANQPAR (UniProt Q96T23)	0.0514	0.0946
SNX18_Q96RF0-2_570_CNTISFATLAEIHHFHQIR (UniProt Q96RF0)	0.155	0.111
SPCS2_Q15005_17+26_SGGSGGCSGAGGASNCGTGSGR (UniProt Q15005)	-0.266	-0.603
SLX4_Q8IY92_786_FGVSELVHLCEQVPIATDSEGKPWEEK (UniProt Q8IY92)	0.00222	0.116
RUBCNL_Q9H714_641_QCFQSSECPR (UniProt Q9H714)	0.144	0.15
SRI_P30626_75_CLTQSGIAGGYKPFNLETCR (UniProt P30626)	0.0396	-0.0761
RPS6KA3_P51812_436_EDIGVGSYSVCK<|>RPS6KA2_Q15349_429_EDIGVGSYSVCK (UniProt Q15349+P51812)	-0.0733	-0.656
SLC35B1_P78383_119_SCKPIPVMLLGVTLLK (UniProt P78383)	-0.942	0.0401
SESN1_Q9Y6P5_286_QLQECRDEEEASQEEMASR (UniProt Q9Y6P5)	-0.00479	-0.0495
SEPHS2_Q99611_377_FGLLQGTSAETSGGLLICLPR (UniProt Q99611)	0.196	-0.657
SON_P18583_1551_EMEHNTVCAAGTSPVGEIGEEK (UniProt P18583)	0.0276	-0.264
SKAP2_O75563_186_DCCFEISAPDK (UniProt O75563)	0.239	0.128
SND1_Q7KZF4_96_EVCFTIENK (UniProt Q7KZF4)	0.00729	0.0683
RPP40_O75818_49_VSFLIPECGILSEELK (UniProt O75818)	0.101	0.161
